This is part of a sample that, as a whole, favours compounds with a hit. Of some 83,000 tested, about 20% had one in any assay.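 A percent growth of 40 corresponds to 60% growth inhibition; 0 means no net growth; -100 means all cells died. Active threshold: below 10.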 Calls of active or inactive are those of the source.
Columns and labels:
Experiment in all cases: NCI-60 one-dose screen, 48 h (100 = growth as untreated, 0 = no growth, -100 = all killed)
Conditions in all cases: 10 µM unless noted
NCI-H226 lung = tested on: NCI-H226 lung
NCI-H322M lung = tested on: NCI-H322M lung
HOP-62 NSCLC = tested on: HOP-62 NSCLC
NCI-H460 lung = tested on: NCI-H460 lung
HOP-92 NSCLC = tested on: HOP-92 NSCLC
NCI-H522 lung = tested on: NCI-H522 lung
A549/ATCC NSCLC = tested on: A549/ATCC NSCLC
786-0 renal = tested on: 786-0 renal
COLO 205 colon = tested on: COLO 205 colon

Measured: growth

CCCCCCCCc1ccc(S(=O)(=O)Nc2ccc(CC)cc2C(=O)O)cc1
inactive: NCI-H226 lung 88% | NCI-H322M lung 95.2% | HOP-62 NSCLC 99.6% | NCI-H460 lung 96.7% | HOP-92 NSCLC 71% | NCI-H522 lung 91.4% | A549/ATCC NSCLC 91.9% | 786-0 renal 103% | COLO 205 colon 121%

Cc1cc(=O)oc2cc(OCCOc3ccc(/C=C/C(=O)Nc4ccccc4N)cc3)ccc12
active: NCI-H522 lung 3.88% | COLO 205 colon -24.8%
inactive: NCI-H226 lung 24.8% | NCI-H322M lung 63% | HOP-62 NSCLC 24.1% | NCI-H460 lung 19.5% | HOP-92 NSCLC 31% | A549/ATCC NSCLC 30.3% | 786-0 renal 23.4%

COc1ccc(NC(=O)[C@H](C)N)cc1C(=O)Nc1cccc(C2CC(=O)c3c(cc(OC)c(OC)c3OC)O2)c1 (some centres not stated)
inactive: NCI-H226 lung 85.5% | NCI-H322M lung 96.9% | HOP-62 NSCLC 113% | NCI-H460 lung 96.9% | HOP-92 NSCLC 69.4% | NCI-H522 lung 81.7% | A549/ATCC NSCLC 93.4% | 786-0 renal 91.1% | COLO 205 colon 115%
